# Reference: PubChem BioAssay (EPA / NIEHS)
# Results filed as inconclusive are left out. The source made the active and inactive calls. The calls were made as follows, unless noted: active = hit-call score of the fitted dose curve at least 0.9, where 1 is the maximum; inconclusive = response in the unintended direction; inactive = score below 0.9.
# What was measured:
# [1] = read-out: Transforming Growth Factor (TGFA), TGFA (gene 7039); assay: LTEA_HepaRG_TGFA: Life Technologies and Expression Analysis (LTEA) Assay for Transforming Growth Factor (TGFA) using HepaRG (AID 2283532; active = hit-call score of the fitted dose curve at least 0.9, where 1 is the maximum; inactive = score below 0.9); details: mRNA level, 48 h; actives raise or lower the signal
# In short: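 Differentiated HepaRG cells exposed 48 hours in serum-free induction medium, 0.5% DMSO vehicle, 8-point half-log series from 100 uM, in duplicate. TGFA mRNA by TaqMan qRT-PCR, normalised to ACTB, GAPDH, POLR2A; bidirectional fit versus DMSO.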
# [2] = read-out: Transforming Growth Factor (TGFB1), TGFB1 (gene 7040); assay: LTEA_HepaRG_TGFB1: Life Technologies and Expression Analysis (LTEA) Assay for Transforming Growth Factor (TGFB1) Transporter using HepaRG (AID 2283533; active = hit-call score of the fitted dose curve at least 0.9, where 1 is the maximum; inactive = score below 0.9); details: mRNA level, 48 h; actives raise or lower the signal
# In short: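 HepaRG, 48 h post-plating, switched to serum-free induction medium; chemicals 100 uM top, half-log, 8 pts, 0.5% DMSO, dup; 48 h exposure; RNA → Fluidigm TaqMan qRT-PCR; norm ACTB/GAPDH/POLR2A; bidirectional fit vs DMSO.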
# [3] = read-out: TIMP1, TIMP1 (gene 7076); assay: LTEA_HepaRG_TIMP1: Life Technologies and Expression Analysis (LTEA) Assay for TIMP1 using HepaRG (AID 2283534; active = hit-call score of the fitted dose curve at least 0.9, where 1 is the maximum; inactive = score below 0.9;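 also: TaqMan qRT-PCR signal normalized to ACTB GAPDH and POLR2A housekeeping genes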); details: mRNA level, 48 h; actives raise or lower the signal
# In short: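 Readout is TIMP1 mRNA level measured by qRT-PCR and normalized to three housekeeping genes. Human HepaRG cells were treated for 48 h in duplicate at eight concentrations up to 100 uM (0.5% DMSO); gain or loss fitted against DMSO.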
# [4] = read-out: Tumor necrosis factor receptor 1 (TNFRSF1A), TNFRSF1A (gene 7132); assay: LTEA_HepaRG_TNFRSF1A: Life Technologies and Expression Analysis (LTEA) Assay for Tumor necrosis factor receptor 1 (TNFRSF1A) using HepaRG (AID 2283535; active = hit-call score of the fitted dose curve at least 0.9, where 1 is the maximum; inactive = score below 0.9); details: mRNA level, 48 h; actives raise or lower the signal
# In short: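 Read-out is TNFRSF1A transcript level by TaqMan qRT-PCR, normalized to three housekeeping genes, scored as gain or loss of signal versus 0.5% DMSO. Human HepaRG cells received test chemicals for 48 h at up to 100 uM (half-log series).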
# [5] = read-out: Thyroid Hormone Responsive (THRSP), THRSP (gene 7069); assay: LTEA_HepaRG_THRSP: Life Technologies and Expression Analysis (LTEA) Assay for Thyroid Hormone Responsive (THRSP) using HepaRG (AID 2283536; active = hit-call score of the fitted dose curve at least 0.9, where 1 is the maximum; inactive = score below 0.9); details: mRNA level, 48 h; actives raise or lower the signal
# In short: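 Differentiated HepaRG cells treated 48 h in serum-free induction medium with 8 half-log concentrations up to 100 uM (0.5% DMSO), duplicates. THRSP mRNA by TaqMan qRT-PCR normalised to ACTB, GAPDH, POLR2A; bidirectional fit versus DMSO.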
# [6] = read-out: Cellular tumor antigen p53 (Homo sapiens) (UniProt P04637); assay: LTEA_HepaRG_TP53: Life Technologies and Expression Analysis (LTEA) Assay for Tumor Protein P53 (TP53) using HepaRG (AID 2283537; active = hit-call score of the fitted dose curve at least 0.9, where 1 is the maximum; inactive = score below 0.9); details: mRNA level, 48 h; actives raise or lower the signal
# In short: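 TP53 transcript measured by qRT-PCR, normalized to three housekeeping genes, after 48 h treatment of human HepaRG cultures with chemicals from 100 uM downward in half-log steps (0.5% DMSO vehicle, serum-free induction medium). Up- or down-regulation fitted against DMSO.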
# [7] = read-out: UDP glucuronosyltransferase (UGT1A1), UGT1A1 (gene 54658); assay: LTEA_HepaRG_UGT1A1: Life Technologies and Expression Analysis (LTEA) Assay for UDP glucuronosyltransferase (UGT1A1) using HepaRG (AID 2283538; active = hit-call score of the fitted dose curve at least 0.9, where 1 is the maximum; inactive = score below 0.9); details: mRNA level, 48 h; actives raise or lower the signal
# In short: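 Differentiated human HepaRG cells in serum-free induction medium were exposed in duplicate for 48 h to eight half-log concentrations up to 100 uM in 0.5% DMSO. UGT1A1 mRNA was quantified by TaqMan qRT-PCR, normalized to ACTB, GAPDH and POLR2A, and fitted bidirectionally against DMSO.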
# [8] = read-out: UDP glucuronosyltransferase (UGT1A6), UGT1A6 (gene 54578); assay: LTEA_HepaRG_UGT1A6: Life Technologies and Expression Analysis (LTEA) Assay for UDP glucuronosyltransferase (UGT1A6) using HepaRG (AID 2283539; active = hit-call score of the fitted dose curve at least 0.9, where 1 is the maximum; inactive = score below 0.9); details: mRNA level, 48 h; actives raise or lower the signal
# In short: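 HepaRG, 48 h post-plating switch to serum-free induction medium; chemical 48 h, 100 uM top, half-log x8, duplicate, 0.5% DMSO. Phenobarbital 1mM induction control. UGT1A6 mRNA by TaqMan qRT-PCR; gain/loss fit vs DMSO.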
# [9] = read-out: X-box binding protein 1 (XBP1), XBP1 (gene 7494); assay: LTEA_HepaRG_XBP1: Life Technologies and Expression Analysis (LTEA) Assay for X-box binding protein 1 (XBP1) using HepaRG (AID 2283540; active = hit-call score of the fitted dose curve at least 0.9, where 1 is the maximum; inactive = score below 0.9); details: mRNA level, 48 h; actives raise or lower the signal
# In short: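 Transcript levels of XBP1, measured by qRT-PCR and normalised to three housekeeping genes, were fitted bidirectionally relative to 0.5% DMSO controls. Human HepaRG cells received eight-point half-log dilutions from 100 uM for 48 h.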
# [10] = LTEA_HepaRG_LDH_cytotoxicity: Cytotoxicity Assessment in the Life Technologies and Expression Analysis (LTEA) Assay (AID 2283563)
# In short: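 Cells were thawed and plated for 48 h. Medium was then replaced with serum-free induction medium. Chemicals (8 half-log points, maximum 100 uM, 0.5% DMSO) were added in duplicate for 48 h, after which spent medium was assayed for LDH.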
# [11] = TOX21_p53_BLA_p2_viability: Viability Assessment in the Tox21 HCT-116 p53 Agonism Beta-lactamase Assay, Phase 2 (AID 2283591);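 also: compound exposure lasted 16 h at 37 °C; actives lower the ATP signal meaning cytotoxicity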
# In short: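 HCT116 p53-bla cells, 4000/well, dosed after 5 h plating (217-fold dilution of DMSO stocks) and incubated 16 h at 37C. Viability taken as cellular ATP by CellTiter-Glo luminescence after 30 min RT; signal loss marks cytotoxicity.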
# [12] = biological target: Cellular tumor antigen p53 (Homo sapiens) (UniProt P04637); assay: TOX21_p53_BLA_p2_ratio: Tox21 HCT-116 p53 Agonism Beta-lactamase Assay, Ratio, Phase 2 (AID 2283592)
# In short: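 HCT116 p53-bla; 4000 cells/well; 5 h pre-incubation; cpd in DMSO, 217-fold dilution; 16 h 37C/5% CO2; CCF4-AM 2 h RT; Ex 405, Em 460/530 ratio; DMSO = baseline; positive fitting direction.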
# [13] = TOX21_p53_BLA_p3_viability: Viability Assessment in the Tox21 HCT-116 p53 Agonism Beta-lactamase Assay, Phase 3 (AID 2283593);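 also: cells exposed to compound for 16 h before reading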
# In short: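 HCT116 cells, 4000/well, dosed 5 h after plating by pin transfer (217-fold dilution from DMSO stock) and incubated 16 h at 37C, 5% CO2. Viability read as ATP luminescence with CellTiter-Glo after 30 min at room temperature.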
# [14] = biological target: Cellular tumor antigen p53 (Homo sapiens) (UniProt P04637); assay: TOX21_p53_BLA_p3_ratio: Tox21 HCT-116 p53 Agonism Beta-lactamase Assay, Ratio, Phase 3 (AID 2283596)
# In short: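 HCT116 p53-bla cells (4000/well) given compound in DMSO (217-fold dilution) after 5 h, incubated 16 h at 37C. CCF4-AM substrate 2 h at room temperature; 460/530 nm emission ratio, gain fitted against DMSO.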
# [15] = TOX21_p53_BLA_p4_viability: Viability Assessment in the Tox21 HCT-116 p53 Agonism Beta-lactamase Assay, Phase 4 (AID 2283597);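 also: hits lower the luminescence signal meaning cytotoxicity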
# In short: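 Cells plated, 5 h pre-incubation; DMSO compounds pinned (217-fold dilution); 16 h, 37C/5% CO2; CCF4-AM 2 h RT; CellTiter-Glo 30 min RT; luminescence read.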
# [16] = biological target: Cellular tumor antigen p53 (Homo sapiens) (UniProt P04637); assay: TOX21_p53_BLA_p5_ratio: Tox21 HCT-116 p53 Agonism Beta-lactamase Assay, Ratio, Phase 5 (AID 2283599)
# In short: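 HCT-116 p53-bla cells (4000/well) plated 5 h, dosed with compound (217-fold DMSO dilution) for 16 h at 37 C; CCF4-AM substrate 2 h at room temperature. Activity is the 460/530 nm emission ratio (405 nm excitation), fitted in gain-of-signal direction versus DMSO.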
# [17] = TOX21_p53_BLA_p5_viability: Viability Assessment in the Tox21 HCT-116 p53 Agonism Beta-lactamase Assay, Phase 5 (AID 2283600)
# In short: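 4000 cells/well; 5 h pre-incubation; DMSO compounds pin-transferred, 217-fold dilution; 16 h, 37C/5% CO2; CCF4-AM 2 h RT; CellTiter-Glo 30 min RT; luminescence.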
# [18] = Tanguay_ZF_120hpf_MORT_legacy: (Legacy) Oregon State University Tanguay Lab 120 Hour Post-fertilization zebrafish Assay for Mortality (AID 2283633)
# In short: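 5D WT zebrafish, chorion removed 4 hpf; 1 embryo/well from 6 hpf; static exposure to 120 hpf, 28C, dark, sealed. Final DMSO 0.64%. Readout: binary mortality, brightfield, 24 + 120 hpf; DMSO as negative control.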
# [19] = Tanguay_ZF_120hpf_YSE_legacy: (Legacy) Oregon State University Tanguay Lab 120 Hour Post-fertilization zebrafish Assay for Yolk Sac Edema (AID 2283634)
# In short: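 Dechorionate (pronase, 4 hpf) → place one 6 hpf embryo per well → static compound exposure, sealed and foil-covered, 28C, to 120 hpf → record yolk sac edema as present or absent. Final DMSO 0.64%.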
# Chain of Cellular tumor antigen p53 (Homo sapiens) (P04637 whole entry, looked up): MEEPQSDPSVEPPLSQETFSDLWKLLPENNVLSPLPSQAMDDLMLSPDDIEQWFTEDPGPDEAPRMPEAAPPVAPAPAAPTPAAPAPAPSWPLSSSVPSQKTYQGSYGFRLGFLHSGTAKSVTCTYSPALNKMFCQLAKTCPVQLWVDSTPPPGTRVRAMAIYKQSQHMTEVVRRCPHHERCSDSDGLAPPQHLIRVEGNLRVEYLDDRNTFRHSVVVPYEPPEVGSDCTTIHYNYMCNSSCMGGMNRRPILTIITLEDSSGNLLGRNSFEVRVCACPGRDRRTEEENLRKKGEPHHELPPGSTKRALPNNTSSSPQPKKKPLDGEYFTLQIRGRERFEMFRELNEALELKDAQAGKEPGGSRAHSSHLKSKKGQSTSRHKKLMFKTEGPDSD
smiles,measurement,setting,value
c1cc[n+]2c(c1)-c1cccc[n+]1CC2,outcome,[1],inactive
same,outcome,[2],inactive
same,outcome,[3],inactive
same,outcome,[4],inactive
same,outcome,[5],inactive
same,outcome,[6],inactive
same,outcome,[7],inactive
same,outcome,[8],inactive
same,outcome,[9],inactive
same,outcome,[10],inactive
same,outcome,[11],inactive
same,outcome,[12],inactive
same,outcome,[13],inactive
same,outcome,[14],inactive
same,AC50,[15],20 µM (active)
same,outcome,[16],inactive
same,outcome,[17],inactive
same,outcome,[18],inactive
same,outcome,[19],inactive
